Source: PubChem (The Scripps Research Institute Molecular Screening Center)
Shown are actives, neighbours in structure and some others; about 4.1% of the full set was active somewhere.
ssDAF12 agonist – S. stercoralis DAF-12 nuclear receptor activators, primary screen, cell-based, luminescence, HEK293, GRIP1 co-expression, lit1-tk-luc; HEK293 ssDAF-12/GRIP1 lit1-tk-luc reporter; % of 3 µM dafachronic acid response; 370,000 tested, 1% active; activation, % at 6.8 µM; Nuclear hormone receptor DAF-12 (Strongyloides stercoralis);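 active means activation above the mean over all tested compounds plus 3 SD, cut at about 0.9% in these data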;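 further: 0% = DMSO-only wells and 100% = 3 µM delta7-dafachronic acid wells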
DAX1 inh-1 – DAX1 (NR0B1) inhibitors, primary screen, cell-based, HEK293, Gal4-DAX1, luciferase luminescence; Nuclear receptor subfamily 0 group B member 1 (Homo sapiens), P51843; HEK293 Gal4-DAX1 luciferase reporter; inhibition, % at 6.75 µM; 340,000 tested, 0.99% active;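 active means inhibition above the mean over all tested compounds plus 3 SD, cut at about 4.2% in these data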;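 further: 0% = DAX1-transfected cells with DMSO and 100% = empty-vector control cells with DMSO; inhibition shows as a rise in luminescence from relieved DAX1 repression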
Target sequence (P51843 207-470 limits assumed): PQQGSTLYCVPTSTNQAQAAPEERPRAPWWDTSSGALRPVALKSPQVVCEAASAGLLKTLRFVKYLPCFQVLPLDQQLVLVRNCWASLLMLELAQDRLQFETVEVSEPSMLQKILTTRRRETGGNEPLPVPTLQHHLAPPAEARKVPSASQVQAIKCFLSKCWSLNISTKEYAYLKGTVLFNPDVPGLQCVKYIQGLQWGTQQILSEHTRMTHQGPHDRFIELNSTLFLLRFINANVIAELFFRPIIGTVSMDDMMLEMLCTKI
hgDAF12 agonist – H. glycines DAF-12 receptor agonists, primary screen, cell-based, luminescence, HEK293, GAL4 fusion, UAS-luciferase; HEK293 GAL4-hgDAF12 UAS-luciferase reporter, agonist luminescence; normalized to butyrate control; AID 687014, 2013; activation, % at 6.8 µM; 370,000 tested, 1.8% active;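 active means activation above a cutoff set at the mean of all screened compounds plus 3 SD, cut at about 10% in these data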;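 further: 0% = DMSO wells and 100% = sodium butyrate wells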
DAX1 inh-2 – DAX1 (NR0B1) inhibitors on StAR promoter, primary screen, cell-based, luminescence, SF-1 (NR5A1), full-length DAX-1; HEK293T StAR-luciferase reporter, SF-1/DAX-1 repression relief; inhibition, % at 6.8 µM; 370,000 tested, 1.1% active; AID 652010, 2013;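 active means inhibition above the mean over all tested compounds plus 3 SD, cut at about 3.6% in these data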;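 further: 0% = DAX-1 cells with DMSO and 100% = cells lacking DAX-1 with DMSO; higher inhibition means more luminescence from relief of DAX-1 repression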
hcDAF-12 act – H. contortus DAF-12 nuclear receptor activators, primary screen, cell-based, luminescence, HEK293, lit1-tk-luc reporter; HEK293 hcDAF-12 lit1-tk-luc reporter; 0% DMSO, 100% Δ7-dafachronic acid; activation, % at 6.8 µM; 370,000 tested, 1.4% active; AID 652067, 2013;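 active means activation above the mean of all tested compounds plus 3 SD, cut at about 5.5% in these data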;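 further: 100% = response to 3 µM Δ7-dafachronic acid high control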
Numbers without * were called inactive.

`O=C(NCc1ccc(F)cc1)c1cc(C2CCCCN2S(=O)(=O)c2ccc(F)cc2F)on1` (stereo unspecified) gave ssDAF12 agonist -2, hgDAF12 agonist 2, DAX1 inh-2 -1 and hcDAF-12 act -2.
For COC(=O)CCN(C(=O)c1cccc(OC(C)=O)c1)c1ccccn1 the results were ssDAF12 agonist -1, DAX1 inh-1 4.5*, hgDAF12 agonist 0, DAX1 inh-2 0 and hcDAF-12 act 0.
COCCNC(=O)c1cc(-c2cccc(OC)c2)on1 was read as ssDAF12 agonist 0, DAX1 inh-1 1, hgDAF12 agonist 11*, DAX1 inh-2 2 and hcDAF-12 act 1.
Screening Cc1ccc(C(=O)NC(=S)NCC2CCCO2)cc1Br (stereo unspecified) returned ssDAF12 agonist 0, DAX1 inh-1 2, hgDAF12 agonist 10, DAX1 inh-2 1 and hcDAF-12 act 5.7*.
For Cc1ccc(C(=O)NCc2ccc3c(c2)CCO3)cc1C the results were ssDAF12 agonist -2, DAX1 inh-1 2, hgDAF12 agonist 4, DAX1 inh-2 1 and hcDAF-12 act -2.
`CNC(=S)Nc1ccc([N+](=O)[O-])cc1C` gave ssDAF12 agonist -2, DAX1 inh-1 0, hgDAF12 agonist -2, DAX1 inh-2 0 and hcDAF-12 act -2.
For CCC(C)NC(=O)c1cc2cc3ccc(OC)cc3nc2s1 (stereo unspecified) the results were ssDAF12 agonist 1.4*, DAX1 inh-1 1, hgDAF12 agonist 10, DAX1 inh-2 3.8* and hcDAF-12 act 4.
`O=C(C[n+]1cc(-c2ccc(F)cc2)n2c1CCC2)Nc1nc(-c2ccccc2)cs1` gave ssDAF12 agonist 0, DAX1 inh-1 1, hgDAF12 agonist 3, DAX1 inh-2 0 and hcDAF-12 act 5.
N#C/C(=C(/O)CCl)c1nc(-c2ccccc2)cs1 was read as ssDAF12 agonist 1.3*, DAX1 inh-1 0, hgDAF12 agonist 3, DAX1 inh-2 1 and hcDAF-12 act 4.
Cc1ccc(NC(=O)Nc2ccc3c(c2)nnn3C)cc1C was read as ssDAF12 agonist -1, DAX1 inh-1 5.3*, hgDAF12 agonist 2, DAX1 inh-2 1 and hcDAF-12 act 1.
CCc1ccc(NC2=CC(=O)C(=O)c3ccccc32)cc1 was read as ssDAF12 agonist 0, DAX1 inh-1 -1, hgDAF12 agonist 6, DAX1 inh-2 -1 and hcDAF-12 act 1.
Screening COC(=O)[C@]12C[C@H](CC(=O)NCc3cccc(C(F)(F)F)c3)C(=O)N(Cc3ccccc3)C1=C[C@H](C1CCCC1)O[C@@H]2C returned ssDAF12 agonist -1, hgDAF12 agonist 1, DAX1 inh-2 -1 and hcDAF-12 act -1.
COC(=O)[C@]12C[C@H](CC(=O)N3CCC(c4ccccc4)CC3)C(=O)N(Cc3ccco3)C1=C[C@H](C1CCCC1)O[C@@H]2C was read as ssDAF12 agonist -2, hgDAF12 agonist -1, DAX1 inh-2 -1 and hcDAF-12 act -2.
For Cc1cccc(COCCN2CCN(S(=O)(=O)c3ccccc3)CCC2=O)c1 the results were ssDAF12 agonist -1, DAX1 inh-1 0, hgDAF12 agonist -1, DAX1 inh-2 -1 and hcDAF-12 act -2.
`Cc1sc2c(c1C)CN(Cc1ccncc1)CN2C(=O)c1ccco1` gave ssDAF12 agonist -1, DAX1 inh-1 1, hgDAF12 agonist 5, DAX1 inh-2 1 and hcDAF-12 act 3.
For CCC(C)(C)C1CCc2c(sc(NC(=O)c3ccoc3C)c2C(N)=O)C1 (stereo unspecified) the results were ssDAF12 agonist -1, DAX1 inh-1 0, hgDAF12 agonist -3, DAX1 inh-2 0 and hcDAF-12 act -1.
For COc1ccnc(CS(=O)c2nc3cc(C(O)(F)F)ccc3[nH]2)c1OC (stereo unspecified) the results were ssDAF12 agonist 0, DAX1 inh-1 0, hgDAF12 agonist 3, DAX1 inh-2 0 and hcDAF-12 act 6.1*.
Screening O=C1NC(c2cccc([N+](=O)[O-])c2)=CCN1c1ccccc1O returned ssDAF12 agonist 2.3*, DAX1 inh-1 1, hgDAF12 agonist 4, DAX1 inh-2 0 and hcDAF-12 act 1.
`COCCNC(=O)/C(C#N)=C/c1ccc(OCc2ccccc2)cc1` gave ssDAF12 agonist -1, DAX1 inh-1 -1, hgDAF12 agonist 2, DAX1 inh-2 0 and hcDAF-12 act 0.
Screening COCCn1c(C)cc(C(=O)COC(=O)c2ccc(Br)o2)c1C returned ssDAF12 agonist -1, DAX1 inh-1 5.4*, hgDAF12 agonist 1, DAX1 inh-2 1 and hcDAF-12 act 1.
For CC(Sc1nnc(NC2CC2)s1)C(=O)Nc1ccc(S(N)(=O)=O)cc1 (stereo unspecified) the results were ssDAF12 agonist -1, DAX1 inh-1 1, hgDAF12 agonist 2, DAX1 inh-2 0 and hcDAF-12 act 0.
For N#Cc1ccccc1OCC(=O)OCC(=O)c1c[nH]c2ccccc12 the results were ssDAF12 agonist 0, DAX1 inh-1 0, hgDAF12 agonist 2, DAX1 inh-2 4.1* and hcDAF-12 act 2.
CC(=O)c1cc2c(=O)c3ccccc3oc2nc1C was read as ssDAF12 agonist -1, DAX1 inh-1 0, hgDAF12 agonist 0, DAX1 inh-2 0 and hcDAF-12 act -1.
For Cc1ccc(S(=O)(=O)N2CCN(C(=O)COC(=O)COc3ccc(Cl)cc3)CC2)c(C)c1 the results were ssDAF12 agonist -1, DAX1 inh-1 4.8*, hgDAF12 agonist -1, DAX1 inh-2 0 and hcDAF-12 act 0.
Screening CS(=O)(=O)c1ccccc1C(=O)Nc1cc2c(cc1C(=O)O)OCCCO2 returned ssDAF12 agonist -1, DAX1 inh-1 5.8*, hgDAF12 agonist 1, DAX1 inh-2 1 and hcDAF-12 act 0.
Screening COc1cc2c(cc1NC(=O)CSc1nnc(-c3cccc(Cl)c3)n1Cc1ccco1)oc1ccccc12 returned ssDAF12 agonist -1, hgDAF12 agonist 0, DAX1 inh-2 0 and hcDAF-12 act 0.
CON(C)S(=O)(=O)c1cccc(C(=O)N(CC(=O)Nc2ccccc2C(F)(F)F)Cc2ccco2)c1 was read as ssDAF12 agonist -2, DAX1 inh-1 -1, hgDAF12 agonist -4, DAX1 inh-2 0 and hcDAF-12 act 2.
Screening OCCCNCc1ccc(N(c2ccccc2)c2ccccc2)cc1 returned ssDAF12 agonist -1, DAX1 inh-1 5.9*, hgDAF12 agonist -2, DAX1 inh-2 0 and hcDAF-12 act 0.
`CCOC(=O)[C@]12CCCC=C1N(Cc1ccc(OC)cc1)C(=O)[C@@H]2CC(=O)NCc1cccc(C(F)(F)F)c1` gave ssDAF12 agonist -1, hgDAF12 agonist 0, DAX1 inh-2 -2 and hcDAF-12 act -3.
Screening COC(=O)c1c(NC(=O)C2CC2)sc(C(=O)Nc2ccccc2)c1C returned ssDAF12 agonist -1, DAX1 inh-1 2, hgDAF12 agonist 5, DAX1 inh-2 2 and hcDAF-12 act 2.
`O=C(COc1ccc2c3c(c(=O)oc2c1)CCC3)NCCCN1CCCC1=O` gave ssDAF12 agonist -1, DAX1 inh-1 0, hgDAF12 agonist 1, DAX1 inh-2 -5 and hcDAF-12 act 0.
